p53 reactivation: mutant p53 re-activation in reporter cells; AID 504706; actives 0.063% (n = 320,000); H1299 p53-A138V BP100-luciferase reporter, luminescence, 24 h; Potency, µM (top dose mostly 92.2 µM), without a hit: at the top dose activity change, positive = activation, actives largely listed as activators; active = well fitted activation curve with a large enough effect; inconclusive = small, poorly fitted or top-dose-only effect; inactive = no such curve, though single readings can be large or run the other way; note: potency is the fitted concentration of half-maximal effect; % of control where 0% means no effect; nearly all actives have a fitted effect of over 45% in size
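H1299 (p53-null), stable ts p53-A138V + BP100-Luc; 1000 cells/well, Opti-MEM/10% FBS; cpd 4 pt, 1:5; 24 h, 37 deg C, 5% CO2; detection reagent 10 min RT; luminescence.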
KCNH2 WT inh: blocks the wildtype human KCNH2 potassium channel. U2OS, BacMam KCNH2, thallium flux FluxOr; stronger effect = lower value. actives 0.37% (n = 340,000). activity change, % at 1.84 µM;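 active = maximum activity change below -70%; inconclusive = maximum activity change between -70% and -50%; inactive = maximum activity change above -50%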; note: % is set by controls: 0 for no effect and ±100 for the full control effect
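U2OS cells were transduced with wild-type KCNH2 virus (2.03 x 10^8 / mL) for 4 h at room temperature, then cultured overnight at 37 C. Thallium flux was read with FluxOr dye. Rate constants were normalized to DMSO controls.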
TRPV1 PAM: enhances activation of the human vanilloid receptor TRPV1. Q8NER1. TRPV1-expressing cells, Fluo-8 calcium influx, capsaicin EC20 potentiation. potentiation, % at 8.33 µM. actives 0.02% (n = 320,000). AID 540277; in the data active = potentiation above about 80%; inconclusive = between about 30% and that limit; note: 0% is about no effect
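TRPV1-expressing cells were cultured overnight at 35.5C and loaded with Fluo-8 calcium dye for 40 to 90 min at room temperature. After a 10 s baseline, compound was added and calcium influx was read kinetically for 3 min (ex 480/em 520 nm).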
KCNH2 3.1 block: blocks the human KCNH2 3.1 channel isoform | activity change, % (tested at about 1.8 µM) | actives 0.95% (n = 340,000) | U2OS KCNH2 3.1, thallium flux FluxOr; stronger effect = lower value;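 active = maximum activity change below -70%; inconclusive = maximum activity change from -70% to -50%; inactive = maximum activity change above -50%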;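 note: thallium influx rate constant from kinetic fluorescence after stimulation buffer; % is set by controls: 0 for no effect and ±100 for the full control effect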
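Normalized rate constant (relative to positive and negative DMSO controls) derived from a 2 min kinetic fluorescence read after stimulation; U2OS cells expressing the 3.1 isoform via virus at 1.77 x 10^8 /mL.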
TRPV1 agonist: agonists of human vanilloid receptor 1 (TRPV1) | Q8NER1 | activation, % at 8.33 µM | AID 540275 | actives 0.19% (n = 320,000) | TRPV1-expressing cells, Fluo-8 calcium influx, agonist mode; in the data active = activation above about 80%; inconclusive = between about 30% and that limit; note: 0% is about no effect
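TRPV1-expressing cells were cultured overnight at 35.5C and loaded with Fluo-8 calcium dye for 40 to 90 min at room temperature. After a 10 s baseline, compound was added and calcium influx was read kinetically for 3 min (ex 480/em 520 nm).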
ClpP mod: qHTS Assay for Activators of ClpP; ATP-dependent Clp protease proteolytic subunit (Bacillus subtilis (strain 168)), P80244; purified B. subtilis ClpP, FRET peptide cleavage, 20 min; Potency, µM (top dose mostly 57.5 µM), without a hit: at the highest dose activity change, negative = active; actives 1.9% (n = 340,000); AID 651965, 2013; active = well fitted falling curve with a large enough effect; inconclusive = small, poorly fitted or top-dose-only effect; inactive = no such curve, though single readings can be large or run the other way; note: potency is the fitted concentration of half-maximal effect; the source files actives as falling curves though it sought activators and does not explain the sign; nearly all actives have a fitted effect of over 65% in size
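FRET quenching reversal measured ClpP activation: 10 microg/mL B. subtilis ClpP at pH 8 with the FRET-FV decapeptide, read at 430 nm after 320 nm excitation. The 20-min minus 0-min signal was scaled between DMSO/no-enzyme wells and ADEP (5.8 microM final).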
Active calls of the source: *; ? = inconclusive; / = no result shown. In the library only some 2.6% were active in any assay of this set; here they are far more common.

SMILES | p53 reactivation | KCNH2 WT inh | TRPV1 PAM | KCNH2 3.1 block | TRPV1 agonist | ClpP mod
CC1=C(C#N)C(c2cccnc2)C2=C(CC(c3ccc(Cl)cc3)CC2=O)N1 (stereo not drawn) | -4% | -6 | -2 | 0 | 1 | 28µM*
O=C(CN1CCCCCC1)Nc1ccc(F)c(F)c1 | -5% | 0 | 8 | 4 | 1 | -6%
COc1ccc(N2CC(NC(=O)/C=C\c3ccc4c(c3)OCO4)CC2=O)cc1 (stereo not drawn) | / | / | / | / | / | 28µM*
CCc1ccc2oc(C(=O)NCc3ccncc3)c(C)c2c1 | ? | 6 | -18 | 13 | ? | 28µM*
CCc1noc(C)c1C(=O)NCCN1C(=O)S/C(=C\c2ccccc2F)C1=O | / | 2 | / | -77* | / | 0%
COc1ccc(N2CCN(CCCNC(=O)c3cc4sccc4n3C)CC2)cc1 | 4% | -109* | 12 | -94* | 2 | -9%
CC1CCCCN1c1cc2c(cc1F)c(=O)c(S(=O)(=O)c1ccccc1)cn2Cc1ccccc1 (stereo not drawn) | / | / | / | / | / | 16µM*
CCc1nc(SC)ncc1C(=O)NCc1cccc(Br)c1 | / | / | / | / | / | 2%
CCCc1c(C)[nH]c2ccc(C(=O)O)cc2c1=S | 1% | -82* | ? | 4 | -7 | -29%
O=C(CC(=O)NN=Cc1ccc2c(c1)CCC2)NN=Cc1ccc2c(c1)CCC2 | / | 2 | / | 5 | / | 3%
O=C(Cn1cnnn1)Nc1ccccc1Cc1ccccc1 | 3% | 2 | 13 | -7 | 2 | 28µM*
O=C(COc1ccc(-c2ccccc2)cc1)NNC(=O)Nc1ccc(F)cc1F | -8% | -6 | 1 | 10 | 4 | 32µM*
Cc1ccn2c(NCc3ccccc3)c(-c3cccc(SC4CCCCC4)c3)nc2c1 | 4% | 7 | / | -17 | / | ?
COc1ccc(-c2nc(C#N)c(NCc3ccc(C)cc3)o2)cc1OC | / | 2 | -9 | 4 | 25 | 32µM*
O=C(C[n+]1ccccc1Br)c1ccc(F)cc1 | / | / | / | / | / | -4%
Clc1ccccc1-c1nnc2sc(-c3ccncc3)nn12 | -3% | -3 | 10 | -1 | 1 | -1%
COc1ccc(N2C(=O)C(Cl)=C(Nc3ccccc3O)C2=O)cc1 | ? | 4 | 3 | 1 | 3 | 32µM*
O=C(N/N=C/c1cccc2ccccc12)c1cccnc1 | 2% | 4 | -7 | -8 | 16 | -3%
O=C1Nc2ccc(Cl)cc2C12Nc1ccccc1-c1nnc(SCc3ccccc3F)nc1O2 (stereo not drawn) | 28% | 0 | -22 | -7 | -3 | 53%
CCn1cnc2c1c(=O)n(CC(=O)O)c(=O)n2Cc1ccccc1 | 11% | -2 | -8 | -27 | 3 | /
CC(C)CN1CCC(=O)N([C@H](CSc2ccccc2)Cc2ccccc2)CC1 | / | -1 | -10 | -101* | ? | -3%
Cc1ccc(NC(=O)c2ncn(CC(=O)N[C@H](C)c3cccc4ccccc34)n2)cc1C | 10% | 2 | / | -15 | / | 25%
Cc1c(-c2nsc(NC(=O)c3ccc(Cl)cc3)n2)nnn1-c1ccc(C(C)C)cc1 | / | / | / | / | / | 25µM*
COc1ccc(-c2cc(C(F)(F)F)nc(SCCC(=O)N3CCOCC3)n2)cc1 | 0% | -11 | 4 | 0 | ? | 25µM*
CCCC(c1nnnn1CC(=O)OCC)N(Cc1cc2c(C)cc(C)cc2[nH]c1=O)C1CCCC1 (stereo not drawn) | 5% | 0 | 1 | -25 | 4 | ?
SMILES | p53 reactivation | KCNH2 WT inh | TRPV1 PAM | KCNH2 3.1 block | TRPV1 agonist | ClpP mod
CCOc1ccc(-n2cnnn2)cc1S(=O)(=O)Nc1c(C)cccc1C | -11% | 11 | 1 | -5 | 1 | -7%
COc1ccc(CC(=O)N2CCN(c3ccccn3)CC2)cc1 | 8% | -10 | 21 | -10 | -5 | 20µM*
CCCC/C=C1\CCc2c([nH]c3ccccc23)C1=O | 2% | -11 | 2 | 2 | -2 | /
COc1cccc(N2CCN(c3nc(C)cc(=O)[nH]3)CC2)c1 | / | -5 | -11 | 12 | 97* | -2%
O=C(C[n+]1cccc(Br)c1)c1ccc(I)cc1 | / | / | / | / | / | 0%
O=C(Nc1ccc(Oc2ccccc2)cc1)c1ccc2nc([C@@H]3O[C@H](CO)[C@H](O)[C@H](O)[C@H]3O)[nH]c2c1 | / | / | / | / | / | -1%
CCN(CC)S(=O)(=O)c1ccc(C(=O)OCC(=O)Nc2ccc(-c3nc4ccc(C)cc4s3)cc2)cc1 | ? | -3 | -1 | -27 | 0 | ?
COc1ccc(NC(=O)CSc2nnc(-c3ccncc3)n2-c2ccccc2)cc1 | / | / | / | / | / | -2%
Cc1ccc(N(Cc2cc3cc(C)ccc3[nH]c2=O)S(=O)(=O)c2ccccc2)cc1 | 7% | -9 | -2 | 0 | 10 | 28µM*
COC(=O)c1ccccc1-c1c2ccc(=N)cc-2oc2cc(N)ccc12 | 1% | -118* | -5 | ? | 123* | /
O=C(COC(=O)C1CCN(c2ccc(C(F)(F)F)cn2)CC1)c1ccc(F)cc1 | 11% | -44 | ? | -78* | 0 | -4%
C=CC(=O)Nc1ccc(Br)cc1 | 3% | 6 | -5 | 11 | 12 | 16µM*
N#Cc1ccccc1Cn1c(=O)n(Cc2ccc(C(=O)NC3CCN(Cc4ccccc4)CC3)cc2)c(=O)c2ccccc21 | / | / | / | / | / | 1%
O=C(c1ccc2c(Cl)c3c(nc2c1)CCCC3)N1CCN(c2ccccc2F)CC1 | / | / | / | / | / | 1%
O=C(NCc1ccccc1)c1cc(C2CCCN(C(=O)C3CCCCC3)C2)on1 (stereo not drawn) | / | / | / | / | / | 0%
CCCN1CCC(=O)N([C@H](CSc2ccc(Br)cc2)Cc2ccccc2)CC1 | 4% | -89* | -45 | -101* | ? | -3%
Cc1ccc(Nc2nc3ccccc3[nH]2)nc1 | ? | 33 | 17 | -4 | -1 | 35µM*
Cc1cc(=O)oc2c1ccc1oc(/C(=N/O)c3ccccc3)c(C)c12 | -13% | -4 | 13 | 0 | 0 | ?
Cc1cc(=O)oc2cc(Oc3ncccn3)ccc12 | 1% | -7 | -4 | 9 | 1 | 32µM*
CCOc1ccc(C(=O)NCC(=O)OCc2c(F)cccc2Cl)cc1 | 5% | -1 | -14 | 9 | 16 | 28µM*
